The results in this text go back to PubChem BioAssay (EPA / NIEHS).

Where “and” joins values, the source holds several entries; their conditions need not be identical. Equal entries are not always repeated. The source holds several records for some structures; these can differ, active in one and inactive in another. Calls of active or inactive are those of the source. The calls were made as follows: active = hit-call score of the fitted dose curve at least 0.9, where 1 is the maximum; inactive = score below 0.9.

Chain of Cytochrome P450 2C19 (Homo sapiens) (P33261 whole entry, looked up): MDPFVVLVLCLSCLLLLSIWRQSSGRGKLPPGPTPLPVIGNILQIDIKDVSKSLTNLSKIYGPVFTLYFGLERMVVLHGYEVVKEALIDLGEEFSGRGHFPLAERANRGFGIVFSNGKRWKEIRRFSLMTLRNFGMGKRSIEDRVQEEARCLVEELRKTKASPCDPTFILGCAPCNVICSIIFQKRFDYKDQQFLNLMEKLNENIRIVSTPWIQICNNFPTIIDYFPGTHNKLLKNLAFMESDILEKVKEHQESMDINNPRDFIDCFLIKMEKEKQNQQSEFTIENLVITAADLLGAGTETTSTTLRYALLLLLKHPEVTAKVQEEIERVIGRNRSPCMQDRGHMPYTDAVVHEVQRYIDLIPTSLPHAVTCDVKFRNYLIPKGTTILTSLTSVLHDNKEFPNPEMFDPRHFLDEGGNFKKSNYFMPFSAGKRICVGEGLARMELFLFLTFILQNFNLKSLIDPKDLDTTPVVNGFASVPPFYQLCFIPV

Read-out in the experiment: Cytochrome P450 2C19 (Homo sapiens) (UniProt P33261)
The experiment in a line: LTEA_HepaRG_CYP2C19: Life Technologies and Expression Analysis (LTEA) Assay for CYP2C19 using HepaRG (AID 2283482). As to conditions: mRNA level, 48 h; actives raise or lower the signal. Here is the method: LTEA_HepaRG is a cell based, multiplexed-readout assay that uses HepaRG, a human liver cell line, with measurements taken at 48 hours after chemical dosing on a 96-well plate.LTEA_HepaRG_CYP2C19 is one of 102 assay component(s) measured in the LTEA HepaRG cell culture assay. It is a marker of NR mediated metabolism.Data from the assay component LTEA_HepaRG_CYP2C19 was analyzed into 1 endpoint. This assay endpoint, LTEA_HepaRG_CYP2C19, was analyzed with bidirectional fitting relative to DMSO as the negative control and baseline of activity. Using a type of inducible reporter, measures of mRNA induction for gain or loss-of-signal activity can be used to understand regulation of transcription factor activity. To generalize the intended target to other relatable targets, this assay endpoint is annotated to the cyp intended target family, where the subfamily is xenobiotic metabolism.
A total of 1060 chemcials from the ToxCast library were tested in eight-point concentration-response experiments. Cell culture and cytotoxicity assays were conducted at Thermo Fisher Scientific's Custom Services facility (Madison, WI). A single lot of human HepaRG cells (Thermo Fisher Scientific, Frederick, MD) was used for the cell culture experiments. 96-well format collagen type I coated plates of human HepaRG cells were prepared using established methods. Briefly, cryopreserved HepaRG cells were thawed, plated at a density of approximately 100,000 cells/well in HepaRG Thaw, Plate, and General Purpose media (HPRG770, Thermo Fisher Scientific), and incubated for 48 hours. 0.5% DMSO was selected as vehicle control to balance the requisite need of DMSO in HepaRG cultures to maintain differentiation (for example, baseline metabolism, proportions of hepatocytes vs. cholangiocytes), while enabling further hepatic receptor pathway activation (for example, PXR and CAR) in response to chemical exposure. 48 hours after plating, the culture medium was replaced with HepaRG Serum-Free Incudtion Media. Cells were exposed to each test chemical in duplicate and maintained in CO2 incubators for another 48 hours. Chemical plates were thawed to room temperature and 200x concentrations of treatment groups were prepared. 8-point conentration-reponse curves were made with the highest exposure at 100 uM, followed by half-log dilutions, all in 0.5% DMSO. Each test plate contained variouse controls, induction positive controls (1mM phenobarbital), cytotoxicity positive controls ([…] aflatoxin B1), vehicle controls (0.5% DMSO), and total lysis controls (0.5% DMSO). Cell morphology images were taken using an Essen IncuCyte FLR automated microscope, with six 96-well plates imaged in about 24 minutes. Images were captured and exported and JPEG files. Spent culture media was transfered to black-well plates for the LDH assay, and remaining media was sorted at -80 C for later use. Cells were treated with RLT buffer and frozen until shipped for gene expression analysis. Total RNA was isolated from the cell suspension in 75 uL of Buffer RLT (Qiagen, Germantown, MD 20874) by Quintiles/Expression Analysis (Durham, NC) using a custom isolation procedure. Total RNA from each plate well was transferred to a preamplification plate. Fluidigm's 96.96 Dynamic ArrayTM (Fluidigm, Amsterdam, the Netherlands) technology was used for gene expression analyses by quantitative reverse transcription polymerase chain reaction (qRT-PCR, performed by Quintiles/Expression Analysis, Durham, NC)89. Standard TaqManTM Assays (Applied Biosystems/ThermoFisher Scientific, Foster City, CA) were used to assess the expression of 93 genes selected based on their selectivity and sensitivity to important hepatic receptors known to be modulated by environmental chemicals; importance in human hepatocyte functionality; and hepatotoxicity. […]
On to `CCCN(CCC)c1c([N+](=O)[O-])cc(S(N)(=O)=O)cc1[N+](=O)[O-]`, for which the AC50 (in general, the concentration at which the activity in the assay is half-maximal) was 8.44 µM (active) and 84.8 µM (active) and 8.78 µM (active).
For the compound `CON(C)C(=O)Nc1ccc(Cl)c(Cl)c1`, the AC50 is 65.1 µM (active).
The same measure, in the same setting: in the case of `C#CCOS(=O)OC1CCCCC1Oc1ccc(C(C)(C)C)cc1` (stereo not given) it was 26.3 µM (active); in that of `Cc1cc(Cl)ccc1OCC(=O)O`, 24.3 µM (active); in that of `CC(C)C1(C)N=C(c2nc3ccccc3cc2C(=O)O)NC1=O` (stereo not given), 14.1 µM (active).
`CC(C)Oc1cc(-n2nc(C(C)(C)C)oc2=O)c(Cl)cc1Cl`: the concentration at half-maximal activity (AC50) is 1.44 µM (active).
Take `Oc1ccccc1-c1ccccc1`: the outcome was inactive.
Same read-out and setting: in the case of `CCCCNC(=O)n1c(NC(=O)OC)nc2ccccc21` it was “inactive”; in that of `CS/C(C)=N/OC(=O)N(C)SN(C)C(=O)O/N=C(\C)SC`, “inactive”.
Consider `C=CCC1=C(C)C(OC(=O)C2C(C=C(C)C)C2(C)C)CC1=O` (stereo not given), for which the result was inactive and the half-maximal activity concentration (AC50) is 91.5 µM (active).
As to `CC1COC(Cn2cncn2)(c2ccc(Oc3ccc(Cl)cc3)cc2Cl)O1` (stereo not given), the concentration at half-maximal activity (AC50) was 27.1 µM (active).
Still for that read-out and setting: the same measure for `CCON=C(CC)C1=C(O)CC(c2c(C)cc(C)cc2C)CC1=O` (stereo not given): 23.5 µM (active); for `O=C(O)COc1nc(Cl)c(Cl)cc1Cl`: 51 µM (active); for `CCc1nn(C)c(C(=O)NCc2ccc(C(C)(C)C)cc2)c1Cl`: 20.7 µM (active).
In the case of `CCCCNC(=O)OCC#CI`, the AC50 was 50 µM (active).
Turning to `COP(N)(=O)SC` (stereo not given), the result was inactive.
For `N#CC(CCc1ccc(Cl)cc1)(Cn1cncn1)c1ccccc1` (stereo not given), the AC50 is 76.1 µM (active).
In the case of `CCCCC(CC)COC(=O)c1ccccc1C(=O)OCC(CC)CCCC` (stereo not given), the compound was called inactive.
Regarding `Cc1ccc(-c2c(Cl)nc(C#N)n2S(=O)(=O)N(C)C)cc1`, the AC50 was 5.98 µM (active).
For the compound `CN(C)C(=S)SSC(=S)N(C)C`, the result was inactive.
On to `CNC(=S)S`, for which the call was inactive.
Take `CCOc1cc(Oc2ccc(C(F)(F)F)cc2Cl)ccc1[N+](=O)[O-]`: the concentration at half-maximal activity (AC50) is 69.3 µM (active).
As for `COC(=O)c1ccccc1C(=O)OC`, the compound was classed as inactive.
With `CCNc1nc(Cl)nc(NC(C)C)n1`, the half-maximal activity concentration (AC50) is 15.2 µM (active).
Still for that read-out and setting: the same measure for `O=C(Nc1ccccc1)Nc1ccnc(Cl)c1`: 79 µM (active).
As for `CC1=C(C(=O)Nc2ccccc2)SCCO1`, the compound was classed as inactive.
For the compound `COc1nc(NC(C)C)nc(NC(C)C)n1`, the concentration at half-maximal activity (AC50) is 9.99 µM (active).
Still for that read-out and setting: in the case of `N#Cc1nn(-c2c(Cl)cc(C(F)(F)F)cc2Cl)c(N)c1S(=O)C(F)(F)F` (stereo not given) it was 29.9 µM (active); in that of `C=CC1(C)OC(=O)N(c2cc(Cl)cc(Cl)c2)C1=O` (stereo not given), 18.4 µM (active).
`CCOP(=S)(OCC)SCn1c(=O)oc2cc(Cl)ccc21`: the outcome was inactive.
On the same count and under the same terms, in the case of `CC(Oc1ccc(Cl)cc1Cl)C(=O)O` (stereo not given) it was “inactive”.
The same measure, in the same setting: the same measure for `CCCCOC(=O)c1ccccc1C(=O)OCCCC`: “inactive”.
For the compound `N#Cc1cc(Br)c(O)c(Br)c1`, the concentration at half-maximal activity (AC50) is 13.9 µM (active).
For `Cc1c(F)c(F)c(COC(=O)C2C(/C=C(\Cl)C(F)(F)F)C2(C)C)c(F)c1F` (stereo not given), the compound was classed as inactive.
For `COC(=O)N(OC)c1ccccc1COc1ccn(-c2ccc(Cl)cc2)n1`, the concentration at half-maximal activity (AC50) was 77.8 µM (active).
For `COP(=S)(OC)Oc1nc(Cl)c(Cl)cc1Cl`, the call was inactive.
Same read-out and setting: the same measure for `CNC(=O)ON=CC(C)(C)SC`: “inactive”.
Turning to `CCCC1COC(Cn2cncn2)(c2ccc(Cl)cc2Cl)O1` (stereo not given), the AC50 was 74.5 µM (active).
Take `C=CCC1=C(C)[C@@H](OC(=O)[C@@H]2[C@@H](C=C(C)C)C2(C)C)CC1=O`: the compound was called inactive.
